In PubChem BioAssay:
Where “and” joins values, the source holds several entries; their conditions need not be identical. Equal entries are not always repeated. Calls of active or inactive are those of the source.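 How the source made its calls, unless noted: active means compounds whose cell count with miR-34 switched on is under 0.7 times the count with it off; inactive means the rest.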 Where a SMILES comes first, the peptide text is derived from it. [ ]: non-standard residue; d: D form. pGlu = O=C1CC[CH](C(=O)O)N1; Thz = O=C(O)[CH]1CSCN1

Key:
[1] = viability loss with induced miR-34 in A549 – imaging, A549 dox-inducible miR-34, nuclei and caspase counts, primary screen (AID 1347080); settings: A549 miR-34 inducible, Hoechst nuclei count, 48 h; further: test concentration not given here
[2] = MELAS cybrid and Rieske KO viability enhancers – cell-based, MELAS cybrids, Rieske KO mouse fibroblasts, CellTiter-Glo, primary screen (AID 1508586;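 active means mean z-score across replicates of 1.96 or higher in either the MELAS or the Rieske mutant cell line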;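 further: test concentration not given here; z relative to plate mean and SD of compound and empty wells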); settings: low glucose
[3] = galactose survival enhancers in mitochondrial complex I cybrids – cell-based, galactose medium, ATP luminescence, primary screen (AID 1645843;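 active means z-score of at least 1.8 in each of two replicates, scored against plate mean and spread of sample wells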;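 further: positive z means more ATP and so rescue of galactose-driven cybrid death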); settings: complex I mutant cybrid cells, 72 h, stronger effect = higher value
[4] = stronger effect = lower value, cell number ratio, induced over uninduced
[5] = measured here: relative caspase fold change +Dox/-Dox
[6] = measured here: total cells with miR-34 induction, stronger effect = lower value
[7] = measured here: total cells without miR-34 induction
[8] = MELAS cybrid survival, CellTiter-Glo 48 h, stronger effect = higher value
[9] = Rieske KO mouse fibroblast survival, CellTiter-Glo 72 h

SMILES	fold change [1, 4]	fold change [1, 5]	cell count [1, 6]	cell count [1, 7]	z-score [2, 8]	z-score [2, 9]	z-score [3]
NC(=O)c1ccccc1-c1cccc2ccccc12	0.84 (inactive)	1.62	7950	9470	-0.37 (inactive)	0.135	-0.38 (inactive)
CCCc1cn(CC2CCCN(C(=O)c3nc4ncccn4n3)C2)nn1 (stereo not drawn)	0.866 (inactive)	1.31	9000	10400	-0.289 (inactive)	-0.243	-0.51 (inactive)
O=C1CCC(C(=O)N2CSCC2C(=O)O)N1 (stereo not drawn) ([pGlu]-[Thz]-OH; configuration not given here)	0.957 (inactive) and 1 (inactive)	1.75 and 0.634	9270 and 8110	9680 and 8100	-0.302 (inactive)	-0.109	0.45 (inactive)
Cn1nc(NC(=O)Cn2ccc(-c3ccco3)n2)c2ccccc21	0.861 (inactive)	2.39	7120	8270	1.07 (inactive)	0.074	0.205 (inactive)
Cc1nsc(NC(=O)N2CCCCC2c2nc(C(C)C)no2)n1 (stereo not drawn)	0.906 (inactive)	1.98	9100	10000	-0.274 (inactive)	-0.381	-0.525 (inactive)
CCn1nccc1NC(=O)Cn1cc(-c2ccc(C(=O)N3CCCC3)cn2)cn1	0.832 (inactive)	1.64	7850	9430	0.812 (inactive)	-0.539	-0.57 (inactive)
O=C1CCCc2occ(C(=O)N3CCc4[nH]nc(Cc5ccccc5)c4C3)c21	0.979 (inactive)	0.441	9440	9640	-0.275 (inactive)	-0.284	-0.515 (inactive)
NCCCNc1ccccc1[N+](=O)[O-]	0.945 (inactive)	0.463	8170	8640	-0.896 (inactive)	0.0452	0.19 (inactive)
Fc1ccc(CC2CCNCC2)cc1	0.856 (inactive)	0.77	8200	9580	-0.906 (inactive)	0.0714	0.525 (inactive)
CCn1cc(CNC(=O)Nc2nnc(C(C)(C)C)s2)cn1	0.886 (inactive)	2.1	8600	9710	0.641 (inactive)	-0.73	-0.6 (inactive)
CNC1CCC(c2ccc(Cl)c(Cl)c2)c2ccccc21 (stereo not drawn)	0.897 (inactive) and 0.972 (inactive)	1.54 and 0.385	3400 and 7100	3800 and 7300	-0.116 (inactive)	-0.231	-1.88 (inactive)
Cc1csc2ncnc(-c3cccc4ncccc34)c12	0.896 (inactive)	0.971	7440	8300	0.0854 (inactive)	-0.504	-0.49 (inactive)
CCn1cnc(NC(=O)N(C)Cc2ccc(OC)cc2)n1	0.869 (inactive)	1.63	8620	9910	-0.112 (inactive)	-0.365	1.77 (inactive)
C[C@H](NC(=O)c1cnc(-c2ccccc2)[nH]1)c1ccccc1	0.876 (inactive)	2.24	7380	8420	0.341 (inactive)	-0.103	-0.6 (inactive)
CSc1n[nH]c(-c2ccc(Cl)cc2)n1	0.939 (inactive)	0.52	8540	9100	1.97 (active)	-0.569	0.11 (inactive)
Cc1ccc(S(=O)(=O)NCCCOC(=O)Nc2ccncc2)cc1	0.881 (inactive)	0.547	7920	8990	0.675 (inactive)	-0.0111	-0.675 (inactive)
Cc1nn(C)c(C)c1-c1ccnc(NCCOCCO)n1	0.905 (inactive)	1.28	8320	9200	0.0151 (inactive)	-0.129	-0.555 (inactive)

SMILES	fold change [1, 4]	fold change [1, 5]	cell count [1, 6]	cell count [1, 7]	z-score [2, 8]	z-score [2, 9]	z-score [3]
O=C(O)CCCCCNC(=O)NC1CCCCC1	0.882 (inactive)	0.38	9190	10400	-0.568 (inactive)	0.057	0.68 (inactive)
Cc1nsc(NC(=O)NCc2ccccc2-n2ccnc2C)n1	0.866 (inactive)	1.23	9020	10400	0.0398 (inactive)	-0.281	-0.575 (inactive)
Cc1ccc(C(=O)N2CCC(Cc3ccccc3)CC2)cc1	0.922 (inactive)	1.12	7870	8540	-0.903 (inactive)	0.658	-0.71 (inactive)
CN(CCn1cccn1)Cc1ccc(-c2nc(-c3cccnc3)cc(=O)[nH]2)cc1	0.951 (inactive)	1.22	8710	9150	-0.265 (inactive)	0.251	0.18 (inactive)
O=C(O)c1ccc(-c2ccccc2OC(F)(F)F)o1	0.872 (inactive)	0.264	8780	10100	-0.488 (inactive)	0.181	0.04 (inactive)
CCN(CC)C(=O)[C@]1(c2ccccc2)CC1CN (stereo partly drawn)	0.994 (inactive) and 0.915 (inactive)	2.55 and 0.784	10600 and 8120	10700 and 8880	-0.247 (inactive)	-0.165	0.315 (inactive)
Oc1ccc(C=Cc2cc(O)cc(O)c2)cc1	2.61 (inactive) and 0.913 (inactive)	1.12 and 0.945	6320 and 7520	2420 and 8230	-0.411 (inactive)	0.338	1.1 (inactive)
OCC1OC(Oc2cc(O)cc(C=Cc3ccc(O)cc3)c2)C(O)C(O)C1O (stereo not drawn)	0.967 (inactive) and 0.947 (inactive)	1.94 and 0.831	9700 and 8270	10000 and 8720	-0.124 (inactive)	-0.651	0.4 (inactive)
Cc1nc2ccc(CN(C)c3ccc(C(=O)NC(CCC(=O)O)C(=O)O)s3)cc2c(=O)[nH]1 (stereo not drawn)	1.21 (inactive) and 1.1 (inactive)	1.12 and 0.742	1780 and 1710	1470 and 1560	-0.603 (inactive)	-0.121	-1.03 (inactive)
Nc1nc(-c2ccoc2)c2[nH]cnc2n1	0.933 (inactive)	1.81	9520	10200	-0.0543 (inactive)	-0.319	-0.485 (inactive)
CC1(C)OC2CO[C@@]3(COS(N)(=O)=O)OC(C)(C)OC3C2O1 (stereo partly drawn)	0.947 (inactive) and 0.976 (inactive)	1.9 and 0.922	9570 and 9420	10100 and 9650	1.94 (inactive)	-0.659	1.01 (inactive)
Cc1cc(NC(=O)Cn2cc(-c3cccc4cccnc34)cn2)n(C)n1	0.876 (inactive)	0.926	8830	10100	-0.478 (inactive)	-0.249	-0.585 (inactive)
CN1CCN(Cc2ccc3nonc3c2)CC1CCO (stereo not drawn)	0.893 (inactive)	1.09	8970	10000	-0.262 (inactive)	-0.13	-0.35 (inactive)
COc1ccc(F)c(-c2cccc(N)n2)c1	0.864 (inactive)	1.37	8940	10300	-0.0723 (inactive)	-0.237	-0.555 (inactive)
CC(NC(=O)OCc1ccccc1)C(=O)O (stereo not drawn)	0.909 (inactive)	0.337	9090	10000	0.137 (inactive)	0.148	0.185 (inactive)
CCn1ncc(NC(=O)Cn2cc(-c3cccc(-n4cccn4)c3)cn2)n1	0.876 (inactive)	1.27	2160	2470	-0.0561 (inactive)	-0.379	-0.505 (inactive)
Cc1nn(C)cc1-c1ccnc(N2CCCN(c3ccccc3)CC2)n1	0.823 (inactive)	0.527	5610	6820	-1.06	3.98	2.46 (active)
